# Where two headings read alike, the source gives them in different places.
# What was measured:
# Set-up in all cases: species or system human, MV4-11 + K-562 + COLO205 + SK-N-BE2 + OVCAR-8
# CHEK1 = conditions: read-out: apparent Kd, n = 1
# EPHA4 = conditions: read-out: apparent Kd, compound concentrations: 100 nM and 1000 nM (sheet 'Samples'), n = 1
# EPHB2 = conditions: read-out: apparent Kd, compound concentrations: 100 nM and 1000 nM (sheet 'Samples'), n = 1
# EPHB4 = conditions: read-out: apparent Kd, compound concentrations: 100 nM and 1000 nM (sheet 'Samples'), n = 1
# CDK16 = conditions: read-out: apparent Kd, n = 1
# PRKACA = conditions: read-out: apparent Kd, n = 1
# RPS6KA4 = conditions: read-out: apparent Kd, n = 1
# MARK3 = conditions: read-out: apparent Kd, n = 1
# STK4 = conditions: read-out: apparent Kd, n = 1
# AURKA = conditions: read-out: apparent Kd; compound concentrations:100 nM and 1000 nM (sheet 'Samples'); n = 1
# ATM = conditions: read-out: apparent Kd; compound concentrations: 100 nM and 1000 nM (sheet 'Samples'), CATDS: 0.160358426493935; n = 1
# PRKACB = conditions: read-out: apparent Kd, n = 1
# MAPK9 = conditions: read-out: apparent Kd, compound concentrations: 100 nM and 1000 nM (sheet 'Samples'), n = 1
# CAMKK2 = conditions: read-out: apparent Kd, compound concentrations: 100 nM and 1000 nM (sheet 'Samples'), n = 1
# PIP4K2C = conditions: read-out: apparent Kd, compound concentrations: 100 nM and 1000 nM (sheet 'Samples'), n = 1
# BCR = conditions: read-out: apparent Kd, compound concentrations: 100 nM and 1000 nM (sheet 'Samples'), n = 1
# EPHA5 = conditions: read-out: apparent Kd, compound concentrations: 100 nM and 1000 nM (sheet 'Samples'), n = 1
# PRKAG2 = conditions: read-out: apparent Kd; compound concentrations: 100 nM and 1000 nM (sheet 'Samples'), CATDS: 2.6904980441579199E-2; n = 1
# TNK1 = conditions: read-out: apparent Kd; compound concentrations: 100 nM and 1000 nM (sheet 'Samples'), CATDS: 3.75321125845825E-2; n = 1
# [1] = compound concentrations:100 nM and 1000 nM (sheet 'Samples')
structure (smiles),measurement,setting,value
CNCC1CCn2c(c(C3=C(c4cn(C)c5ccccc45)C(=O)NC3=O)c3ccccc32)C1 (stereo not shown) [RO0318676-000],potency estimated from few doses,"CHEK1; compound concentrations: 100 nM and 1000 nM (sheet 'Samples'), CATDS: 3.6585074112693398E-2",754 nM
same,potency estimated from few doses,EPHA4; CATDS: 2.83796334007482E-2,1680 nM
same,potency estimated from few doses,EPHB2; CATDS: 2.91102387203203E-2,1530 nM
same,potency estimated from few doses,EPHB4; CATDS: 3.3476248277138E-2,973 nM
NS(=O)(=O)c1ccc(N/N=C2\C(=O)Nc3ccc(-c4cnco4)cc32)cc1 [GW276655_KCGS],potency estimated from few doses,CDK16; [1],1880 nM
CCn1c(-c2nonc2N)nc2cncc(C(=O)N3CC[C@H](N)C3)c21.Cl [SB-772077-B],potency estimated from few doses,PRKACA; [1],790 nM
same,potency estimated from few doses,RPS6KA4; [1],82.6 nM
CNc1nccc(-c2ccc3c(N)n[nH]c3c2)n1 [GSK2206003A],potency estimated from few doses,"MARK3; compound concentrations: 100 nM and 1000 nM (sheet 'Samples'), CATDS: 5.1673366030294897E-2",1410 nM
CN(C)c1ccc2c(c1)/C(=C/Nc1ccc(S(N)(=O)=O)cc1)C(=O)N2 [GW416469X],potency estimated from few doses,"STK4; compound concentrations: 100 nM and 1000 nM (sheet 'Samples'), CATDS: 7.4915408427864094E-2",1510 nM
O=C(Nc1n[nH]c2nc(-c3ccccc3O)ccc12)C1CC1 [SB-711880],potency estimated from few doses,AURKA,286 nM
same,potency estimated from few doses,CHEK1; [1],967 nM
same,potency estimated from few doses,MARK3; [1],1610 nM
same,potency estimated from few doses,STK4; [1],345 nM
Nc1nccc(-c2ccc3c(N)n[nH]c3c2)n1 [GSK1034945A],potency estimated from few doses,MARK3; [1],1040 nM
NS(=O)(=O)c1ccc(N/C=C2\C(=O)Nc3ccc4ncsc4c32)cc1 [GW297361X],potency estimated from few doses,"CDK16; compound concentrations: 100 nM and 1000 nM (sheet 'Samples'), CATDS: 4.8575287587601497E-2",557 nM
same,potency estimated from few doses,"RPS6KA4; compound concentrations: 100 nM and 1000 nM (sheet 'Samples'), CATDS: 3.5375158245813998E-2",1150 nM
same,potency estimated from few doses,"STK4; compound concentrations: 100 nM and 1000 nM (sheet 'Samples'), CATDS: 4.6410579301478898E-2",611 nM
CCC(CC)(CC)n1cnc2c(N)ncnc21 [SKF-97620],potency estimated from few doses,ATM,43.6 nM
Cl.Cl.NC[C@H](CC1CCCCC1)NC(=O)c1ccc(-c2ccnc3[nH]ccc23)s1.NC[C@H](CC1CCCCC1)NC(=O)c1ccc(-c2ccnc3[nH]ccc23)s1 [GSK1581428A],potency estimated from few doses,PRKACA; [1],31 nM
same,potency estimated from few doses,PRKACB; [1],49.7 nM
CN[C@H](C#Cc1c(F)ccc2c1/C(=C/c1[nH]ccc1OC)C(=O)N2)CO.Cl [RO0283049-001],potency estimated from few doses,"CDK16; compound concentrations: 100 nM and 1000 nM (sheet 'Samples'), CATDS: 4.8469274935302599E-2",167 nM
same,potency estimated from few doses,MAPK9; CATDS: 5.4093082413128303E-2,135 nM
same,potency estimated from few doses,"RPS6KA4; compound concentrations: 100 nM and 1000 nM (sheet 'Samples'), CATDS: 3.14855312856318E-2",432 nM
same,potency estimated from few doses,"STK4; compound concentrations: 100 nM and 1000 nM (sheet 'Samples'), CATDS: 2.6680938989094499E-2",674 nM
COc1cc[nH]c1/C=C1\C(=O)Nc2ccc([N+](=O)[O-])c(N3CC[C@@H](O)C3)c21 [RO0504985-000],potency estimated from few doses,"CDK16; compound concentrations: 100 nM and 1000 nM (sheet 'Samples'), CATDS: 3.96360486889639E-2",697 nM
same,potency estimated from few doses,MAPK9; CATDS: 2.9417077034867501E-2,2110 nM
Cl.Cl.NCC(NC(=O)c1cc(-c2ccnc3[nH]ccc23)cs1)c1ccccc1.NCC(NC(=O)c1cc(-c2ccnc3[nH]ccc23)cs1)c1ccccc1 (stereo not shown) [GSK1229959A],potency estimated from few doses,CAMKK2; CATDS: 1.7349658835090001E-2,1720 nM
same,potency estimated from few doses,"CDK16; compound concentrations: 100 nM and 1000 nM (sheet 'Samples'), CATDS: 1.6665892971292499E-2",2280 nM
same,potency estimated from few doses,PIP4K2C; CATDS: 1.6714878320236801E-2,2230 nM
same,potency estimated from few doses,"PRKACA; compound concentrations: 100 nM and 1000 nM (sheet 'Samples'), CATDS: 5.4700328593155198E-2",27.5 nM
same,potency estimated from few doses,"PRKACB; compound concentrations: 100 nM and 1000 nM (sheet 'Samples'), CATDS: 4.1114005800974601E-2",56 nM
CC(C)(CO)CNC(=O)c1ccc2c(c1)/C(=N/Nc1ccc(S(N)(=O)=O)cc1)C(=O)N2 [GW301784X],potency estimated from few doses,CDK16; [1],53 nM
Cl.Nc1nc(-c2ccc3c(c2)C(=Cc2cc(Br)c(O)c(Br)c2)C(=O)N3)cs1 [GW407323A],potency estimated from few doses,"CDK16; compound concentrations: 100 nM and 1000 nM (sheet 'Samples'), CATDS: 4.1043878899959203E-2",464 nM
Cl.Cn1c(=O)c(Cc2ccccc2F)cc2cnc(NC3CCOCC3)nc21 [RO3305377-001],potency estimated from few doses,BCR; CATDS: 2.3215110623404499E-2,783 nM
same,potency estimated from few doses,CAMKK2; CATDS: 1.7496919808973301E-2,1640 nM
same,potency estimated from few doses,EPHA4; CATDS: 2.0796665862367499E-2,1010 nM
same,potency estimated from few doses,EPHA5; CATDS: 2.9701717682633799E-2,481 nM
same,potency estimated from few doses,EPHB2; CATDS: 2.7488679205580801E-2,555 nM
same,potency estimated from few doses,EPHB4; CATDS: 3.5368678995808499E-2,357 nM
same,potency estimated from few doses,MAPK9; CATDS: 2.8205864879245399E-2,529 nM
same,potency estimated from few doses,PIP4K2C; CATDS: 1.61438790686462E-2,2170 nM
same,potency estimated from few doses,"PRKACB; compound concentrations: 100 nM and 1000 nM (sheet 'Samples'), CATDS: 1.8562598651845501E-2",1370 nM
same,potency estimated from few doses,PRKAG2,578 nM
same,potency estimated from few doses,TNK1,325 nM
Cl.Oc1cccc(Nc2ccnc3cc(-c4ccncc4)ccc23)c1 [GW494601A],potency estimated from few doses,BCR; CATDS: 9.7304657047822804E-2,10.5 nM
same,potency estimated from few doses,EPHA4; CATDS: 3.3294473343985699E-2,165 nM
same,potency estimated from few doses,EPHA5; CATDS: 3.7293479964616502E-2,113 nM
same,potency estimated from few doses,EPHB2; CATDS: 2.64855925277621E-2,385 nM
same,potency estimated from few doses,EPHB4; CATDS: 3.7673587952975797E-2,110 nM
